Reference: PubChem BioAssay AID463190 (Sanford-Burnham Center for Chemical Genomics, 2010)
Hit rate of the full screen: of about 330,000 compounds, about 7,300 (2.2%) were called active.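 How the source made its calls: active means inhibition of at least 40%; inactive means the rest.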 This excerpt belongs to a sample that is enriched for actives.

Experiment: growth inhibitors of tim10-1 mutant yeast, primary screen, luminescence, uHTS (AID 463190);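 further: mutant grown at 25 °C; 0% = DMSO wells with yeast and 100% = wells holding no yeast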
Settings: S. cerevisiae tim10-1 ts strain growth, BacTiter-Glo, 24 h; at 20 µM; stronger effect = higher value

inhibition, active:
COc1ccc(CNC(=O)/C(C#N)=C/c2cccc(OC)c2OC)cc1 63.8%
Cc1ccc(/C(N)=N/OC(=O)COc2ccc(Cl)c(C)c2)cc1 41.2%
CCc1cc(C(N)=O)c(NC(=O)c2ccc(OC)cc2)s1 45.5%
COc1cc(NS(=O)(=O)c2ccc3ccccc3c2)c2ncccc2c1 40.5%
Cc1cc(C)c(S(=O)(=O)c2ccccc2)c(OC(=O)c2c(F)cccc2Cl)n1 42.6%
Cn1c(CCCOc2ccc(Cl)cc2Cl)n[nH]c1=S 47.8%
Cc1ccc(-c2csc(-c3c[nH]c4ccccc34)n2)cc1 60.4%
CCc1ccc2oc(-c3ccc(N)cc3)nc2c1 41.3%
C=CCNC(=S)N1CCN(CCN=Cc2c(C)[nH]n(-c3ccc([N+](=O)[O-])cc3)c2=O)CC1 43.4%
CC1=CC(C)(C)Nc2ccc(OC(=O)CN3C(=O)C4CCCCC4C3=O)cc21 (configuration not stated) 42.7%
S=C(NCc1ccc(Cl)cc1)NC12CC3CC(CC(C3)C1)C2 51.4%
ONC(=Nc1ccc(Cl)cc1)c1ccccc1Cl 42.6%
CC(Nc1nc(C(F)(F)F)nc2ccccc12)c1cccs1 (configuration not stated) 42.6%
CNC(=O)/C(C#N)=C/c1c(F)cccc1Cl 55.4%
O=C(c1ccc(CSc2ccccc2)cc1)N1CCCCCC1 42.3%
COc1cccc(C(=O)Nc2cc3c(cc2Br)OCCCO3)c1 40.7%
CCCCCC1CCC(c2nnc(SCC(C)=O)o2)CC1 (configuration not stated) 42.3%
O=C(Nc1nnc(SCc2c(Cl)cccc2Cl)s1)C1CCCO1 (configuration not stated) 42.5%
c1ccc(-c2cn3c(n2)CCc2ccc4cccnc4c2-3)cc1 42%
Cn1c(C(=O)OC(C(=O)NC2CCCCC2)c2ccccn2)cc2sccc21 (configuration not stated) 40.4%
O=C(Nc1nc(-c2ccco2)c(-c2ccco2)s1)c1ccco1 59.7%

inhibition, inactive:
CCCn1nnc2sc3c(c2c1=O)CCC(C)C3 (configuration not stated) 9.67%
CC(C)CNC(=S)Nc1ccc(F)cc1 0.34%
COCCN(Cc1ccccc1)C(=O)Cc1ccc(S(=O)(=O)N2CCOCC2)s1 18.8%
CCCCn1c(N)c(N(CCC(C)C)C(=O)COC(=O)c2ccc(CC)cc2)c(=O)[nH]c1=O 9.31%
O=c1c2ccccc2nc(N/N=C/c2ccccc2)n1O 12.3%
CCN(CC)C(=O)CSc1nnc(C2CCCCC2)o1 2.18%
CN[C@H](C(=O)NC[C@H]1O[C@@H](n2cnc3c(N)ncnc32)[C@H](O)[C@@H]1O)[C@@H](C)OCc1ccccc1 0.16%
Cc1ccc(S(=O)(=O)N2CCN(C(=O)CSc3cc(C)ccc3C)CC2)c(C)c1 23.1%
Cc1ccc2c(c1)C1CN(C)CCC1N2S(=O)(=O)c1cccc(F)c1 (configuration not stated) 3.83%
Cc1ccc(OC(=O)CCC(=O)Nc2ccc(Br)cc2)cc1 0.584%
Cn1c(=O)n(Cc2ccco2)c(=N)c2c3c(sc21)CCCC3 12.5%
Cc1ccc(-c2csc(NC(=O)Cn3[nH]c(=O)c4ccccc4c3=O)n2)cc1 31.6%
Cc1ccc(N/C(N)=N/c2nc(C(F)(F)F)cc(C(F)(F)F)n2)cc1 14.4%
CCCc1nnc(NC(=O)CCC(=O)NC2CC2)s1 10.7%
CC(c1cccnc1)N(CCN(C)C)C(=O)Nc1ccc(Cl)c(Cl)c1 (configuration not stated) 4.37%
COc1ccccc1CC(NC(C)=O)C(=O)NC1CCN(C(=O)Nc2ccccc2Cl)CC1 (configuration not stated) 12%
COc1cccc(C(=O)Oc2cc(C)[nH]c(=O)c2[N+](=O)[O-])c1 -4.85%
Cc1nn(C)c(C)c1NS(=O)(=O)c1ccc(OC(F)(F)F)cc1 -1.38%
CCOc1ccc(NC(=O)COc2ccc(C(=O)N3CCC(C(N)=O)CC3)cc2OC)cc1 3.08%
CC(=O)NC(Cc1ccccc1)C(=O)NC1CCN(c2ncccc2[N+](=O)[O-])CC1 (configuration not stated) 10.4%
CS(=O)(=O)c1ccc(C(=O)OCC(=O)NNC(=O)COc2ccc(Cl)cc2)cc1 -15.1%
CCCOc1ccc(Cc2c(Cl)nc(SC)nc2NC)cc1 35.5%
CCN(Cc1ccccc1)C(=O)CCS(=O)(=O)c1ccc2c(c1)oc(=O)n2C -13%
CCC(=O)N1CCc2cc(S(=O)(=O)CCC(=O)N3CCN(c4ccccc4F)CC3)ccc21 22%
NC(=O)CC[C@@H]1NC(=O)[C@H](CO)NC(=O)c2cc([N+](=O)[O-])cc(I)c2NCC[C@@H](C(N)=O)NC1=O -26.8%
O=C(CNC(=O)c1cccs1)N/N=C/c1cccc(Br)c1 22%
COc1cc(N2C(=O)CC3(CCCC3)CC2=O)cc(OC)c1OC 11.2%
NS(=O)(=O)c1ccc(NC(=S)NC(=O)c2cccc(Br)c2)cc1 23.9%
COC(=O)c1c(NC(=O)C(=O)N2CCCCC2)sc2c1CC(C)(C)OC2 8.07%
Cn1nc(C(C)(C)C)c([N+](=O)[O-])c1C(N)=O -18.4%
CCOc1ccc(-n2c(SC(C)C(=O)OC)nc3c(c2=O)SCC3)cc1 (configuration not stated) 10.7%
COC(C(=O)NCc1ccccc1C)c1ccccc1 (configuration not stated) -2.01%
COc1cccc(C(=O)N/N=C(\C)c2cccc(NC(=O)c3ccc(F)cc3)c2)c1OC 20.1%
COc1ccc(C(=O)C2CCCN(C(=O)c3ccc(OC)o3)C2)c(C)c1 (configuration not stated) 20.5%
CCc1cccc(C)c1NC(=O)COC(=O)CC1CCCC1 2.51%
Cc1ccc2c(c1)C1CN(C)CCC1N2C(=S)Nc1ccc(OC(F)F)cc1 (configuration not stated) 3.44%
Cc1cccc(N(C)C(=O)CN2C(=O)COc3ccc(S(=O)(=O)N4CCCCCC4)cc32)c1 25.2%
O=C(Cc1ccccn1)c1ccc(O)cc1O 4.18%
Cc1cc(C)c([N+](=O)[O-])cc1-c1ccc(/C=N/NC(=O)c2nonc2N)o1 -16.4%
COc1ccccc1OCC(=O)O/N=C(\N)c1ccccn1 22.7%
COc1ccc(N2CCN(Cc3ccc(Br)s3)CC2)cc1 19.9%
Cc1cccc(OC(C)C(=O)N2CCc3ccccc3C2)c1 (configuration not stated) -6.4%
COc1ccc(-n2c(SCC(=O)NCc3ccco3)nnc2-c2c[nH]c3ccccc23)cc1 7.58%
Cc1cc(C)n2nc(CNS(=O)(=O)c3c(F)c(F)c(F)c(F)c3F)nc2n1 3.29%
O=C(C1CCC(=O)N(C2CC2)C1)N1CCN(c2ccc(Cl)cc2)CC1 (configuration not stated) -6.67%
CCOC(=O)Cn1c(O)c(N=NC(=O)CNC(=O)Cc2ccccc2)c2ccccc21 -11.5%
CC(C(=O)O)n1cnc2sc3c(c2c1=O)CCCC3 (configuration not stated) 2.4%
O=C(O)c1ccn(COc2ccc(Br)cc2)n1 -4%
Cc1sc2c(c1C)c(=O)n(-c1ccccc1)c1nncn21 20.4%
Cc1ccccc1OCC(=O)Nc1ccc(S(=O)(=O)N2CCOCC2)cc1 37.4%
C=CCOC(=O)C1=C(C)N=C2SCCC(=O)N2C1/C=C/c1ccccc1OC (configuration not stated) 5.92%
Cc1cccn2c(=O)c3cc(C(=O)NC4CCCCC4)sc3nc12 19.7%
CCOC(=O)N1CCC(N(CCOC)C(=O)Nc2ccc(C)c(C)c2)CC1 26.7%
Cc1ccc(N=Cc2c(O)n(-c3nccs3)c(=O)c3ccccc23)c(C)c1 9.76%
CCCc1cc(C(=O)Nc2ccc(Cl)cn2)cs1 27.7%
CCOC(=O)C1=C(c2ccccc2)NC(=O)NC1c1cc(OCC)c(O)c([N+](=O)[O-])c1 (configuration not stated) -5.37%
Oc1ccccc1CN1CCN(C(c2ccccc2)c2ccccc2)CC1 24.4%
Cc1ccc(NS(=O)(=O)c2ccc(-c3ccc(=O)[nH]n3)o2)c(C)c1 1.41%
CNC[C@@H]1Oc2c(NS(C)(=O)=O)cccc2C(=O)N([C@@H](C)CO)C[C@H]1C -4.12%
O=C(c1cc2cc(Br)cc(Br)c2oc1=O)N1CCOCC1 7.28%
Cc1nc(NC(=O)CN(C)S(=O)(=O)c2ccc(Cl)cc2)sc1C 4.21%
CCOc1ccccc1Oc1cn[nH]c1-c1ccc(OC)cc1O -13%
C/C(CC(=O)Nc1cccc(F)c1)=N\NC(=O)C(=O)NC1CCCCC1 15.5%
COc1cccc(CN(C)CC2CCCN(CCc3ccc(Cl)cc3)C2)c1OC (configuration not stated) -21.5%
Cc1ccc(S(=O)(=O)NCC2CCC(C(=O)N3CCOCC3)CC2)cc1 (configuration not stated) 9.53%
Cc1ccnc(SCCn2c(N(C)Cc3ccccc3)nc3c2c(=O)n(C)c(=O)n3C)n1 30%
N#CCc1ccc(OC(=O)c2cccnc2)cc1 19.6%
O=C(/C=C/c1cccs1)NCc1cccnc1 8.39%
O=C(CCNS(=O)(=O)c1ccc(Br)cc1)NCC1CCCO1 (configuration not stated) 1.09%
CCN(Cc1ccncc1)C(=O)CCc1ccccc1 -0.112%
Cc1ccc(OCC(=O)Nn2cnc3ccccc32)cc1 1.81%
CC(C)Oc1ccc(CC(=O)NNC(=S)Nc2ccc(Br)cc2)cc1 17.7%
CCOc1ccccc1N(CC(=O)NC1CCCCC1)C(=O)CCCC(=O)Nc1ccccn1 10.6%
OC1CCCN(c2ncnc3c2nnn3Cc2c(F)cccc2Cl)C1 (configuration not stated) 14.9%
CCOc1ccc(C(C)NC(=O)CN2C(=O)NC3(CCCCC3)C2=O)cc1OCC (configuration not stated) 0.453%
CNS(=O)(=O)c1cccc(C(=O)OCCCC(=O)c2ccccc2)c1 3.9%
